Among the data in PubChem BioAssay (NCATS) are Potency and outcome values, retold here.

For experiment [1], the system named is Zika virus NS2B-NS3 protease (unlinked complex). In words: Primary screen GU Rhodamine qHTS for Zika virus inhibitors: Unlinked NS2B-NS3 protease assay (AID 1347159). Further: nearly all actives have a fitted effect of over 60% in size. The procedure, abridged: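 In dose–response format, inhibition of unlinked protease (25 nM) was measured with 1.5 microM bis-peptide Rhodamine110 substrate. Aprotinin served as the intraplate control.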

Experiment [2] has as its system Zika virus NS2B-NS3 protease (linked construct). In words: Primary screen NINDS Rhodamine qHTS for Zika virus inhibitors (AID 1347160). Further: nearly all actives have a fitted effect of over 55% in size. The settings on record: outcome: dose series up to 57.1 µM unless noted. Summed up: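 Each compound, titrated, sat 15 min with 25 nM linked protease before 1.5 microM Rhodamine110 substrate went in. Fluorescence gain over the next 15 min, in pH 8.0 Tris with Tween 20, gave Hill-fitted curves.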

Experiment [3] in a line: qHTS to identify inhibitors of the type 1 interferon - major histocompatibility complex class I in skeletal muscle: primary screen against the NCATS Pharmaceutical Collection (AID 1347407).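 Further: luminescence of HiBiT knocked into endogenous HLA-B as interferon-induced MHC class I level.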 The procedure, abridged: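 Immortalized human myoblasts (C25cl48) with HiBiT knocked into endogenous HLA-B*08:01 were stimulated with 4.0 ng/ml IFN-beta and treated with compounds ([…] top 46 uM) for 24 hrs at 37 C. HiBiT lytic luminescence read.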

Experiment [4] deals with Zika virus NS2B-NS3 protease. In words: Primary screen GU AMC qHTS for Zika virus inhibitors (AID 1347154). Further: nearly all actives have a fitted effect of over 70% in size. Further: potency means the concentration at half of the fitted maximal effect. Summed up: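 Unlinked Zika NS2B hydrophilic domain/NS3 protease domain noncovalent complex (25 nM final) in 10 mM Tris-HCl pH 8.0, 0.01% Tween 20, with AMC peptide substrate. Fluorescence (ex 340, em 450 nm) change over 15 min, room temperature; percent inhibition fitted to 4-parameter Hill equation.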

Experiment [5] deals with Zika virus NS2B-NS3 protease (linked). Put plainly: 384 well plate NINDS AMC confirmatory qHTS for Zika virus inhibitors (AID 1347163). Further: potency means the concentration at half of the fitted maximal effect; nearly all actives have a fitted effect of over 50% in size. The procedure, abridged:
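Enzyme (5, 30 or 60 nM final) first met test compounds for ~15 min. The AMC-tagged peptide Ac-VKTGKR-AMC followed at 30 microM. Fluorescence was then recorded at 25 min and scaled against no-enzyme and no-inhibitor wells.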

Records with an inconclusive call do not appear. Entries that show only a call come without a potency. Active and inactive are the calls of the source. The call rests on the fitted dose curve; in most records, active means well fitted curve in the direction sought with a large enough effect; inconclusive means small, poorly fitted or top-dose-only effect, or another doubt; inactive means no such curve, though single readings can be large; an effect the other way counts as inactive or inconclusive.

For the compound `O=C1[C@@H]2[C@H]3CC[C@H](C3)[C@@H]2C(=O)N1CCCCN1CCN(c2ncccn2)CC1`, the Potency result in experiment [1] and in experiment [3] was “inactive” throughout. Further, in experiment [2], the compound was called inactive.

Take `NC(=O)COCCN1CCN(C(c2ccccc2)c2ccc(Cl)cc2)CC1` (stereo unspecified): the Potency entry in experiment [4] and in experiment [3] was “inactive” in each case.

Consider `CC(NC(CCc1ccccc1)C(=O)O)C(=O)N1C(=O)N(C)CC1C(=O)O` (stereo unspecified), for which the Potency entry in experiment [4] and in experiment [3] was “inactive” in each case.

As for `O=C(O)Cn1cnnn1`, the Potency entry in experiment [4] and in experiment [3] was “inactive” throughout.

Take `COc1ccc([C@@H]2Sc3ccccc3NC(=O)[C@@H]2O)cc1`: the Potency entry in experiment [4] and in experiment [3] was “inactive” in each case.

As to `CC(=O)N(CC(=O)N(C)C)c1ccccc1`, the Potency result in experiment [4] and in experiment [3] was “inactive” in each case.

Turning to `CN(C)CCCOC1(Cc2ccccc2)CCCCCC1`, the Potency entry in experiment [4] and in experiment [3] was “inactive” in each case.

With `CCCC(CCC)(C(=O)OCC)C(=O)OCC`, the Potency entry in experiment [4] and in experiment [3] was “inactive” each time.

As for `CO[C@]1(NC(=O)CSC(F)F)C(=O)N2C(C(=O)O)=C(CSc3nnnn3CCO)CO[C@H]21`, the Potency result in experiment [1] and in experiment [3] was “inactive” in each case. For the same compound, the compound was called inactive in experiment [2].

As for `COc1ccc2cc(C=O)ccc2c1`, in experiment [4], the Potency is 31.6 µM (active). The Potency entry in experiment [3] is “inactive”.

With `CO[C@@H]1[C@@H](O[C@@H]2O[C@H](C)[C@@H](O[C@H]3C[C@@](C)(O)[C@@H](O)[C@H](C)O3)[C@H](N(C)C)[C@H]2O)[C@@H](CC=O)C[C@@H](C)[C@@H](O[C@@H]2CC[C@H](N(C)C)[C@@H](C)O2)/C=C/C=C/C[C@@H](C)OC(=O)C[C@H]1OC(C)=O`, the Potency entry in experiment [3] is “inactive”.

Consider `COc1cc2c(cc1OC)CN(C(=O)[C@H](C)N[C@@H](CCc1ccccc1)C(=O)O)[C@H](C(=O)O)C2`, for which the Potency entry in experiment [3] is “inactive”.

Turning to `OC1(c2ccc(Cl)c(C(F)(F)F)c2)CCN(CCCC(c2ccc(F)cc2)c2ccc(F)cc2)CC1`, the Potency entry in experiment [1] was “inactive”. For the same compound, the outcome in experiment [2] was inactive.

In the case of `O=C1Cc2cc(Cl)ccc2N1`, the Potency result in experiment [4] and in experiment [3] was “inactive” in each case.

For the compound `O=C(OCC(COC(=O)c1cccnc1)(COC(=O)c1cccnc1)COC(=O)c1cccnc1)c1cccnc1`, the Potency result in experiment [4] and in experiment [3] was “inactive” each time.

On to `Cc1ccccc1C(=O)N1CC/C(=N\OS(=O)(=O)O)c2ccc(Cl)cc21`, for which the Potency entry in experiment [4] and in experiment [3] was “inactive” throughout.

Turning to `O=C1NC2CCCCN2C12CCN(CCCN1c3ccccc3CCc3ccc(Cl)cc31)CC2` (stereo unspecified), the Potency entry in experiment [1] was “inactive”. Moreover, the result in experiment [2] was inactive.

Consider `Nc1cc(C(F)(F)F)ccc1S`, for which the Potency entry in experiment [4] and in experiment [3] was “inactive” in each case.

On to `CC1CC(=O)NN=C1c1ccc(NCC(C)(C)NCC(O)COc2cc(Cl)ccc2C#N)cc1` (stereo unspecified), for which, in experiment [2], the compound was called inactive. Further, the Potency entry in experiment [3] is “inactive”.

On to `COCCc1ccccn1`, for which the Potency entry in experiment [4] and in experiment [3] was “inactive” in each case.

With `OC[C@]1(O)OC[C@@H](O)[C@H](O)[C@@H]1O`, the Potency result in experiment [4] and in experiment [3] was “inactive” throughout.

With `CCN(CC)C(=O)C1CN2CCc3cc(OC)c(OC)cc3C2CC1OC(C)=O` (stereo unspecified), the Potency result in experiment [4] and in experiment [3] was “inactive” in each case.

On to `O=C(Oc1ccccc1)c1ccccc1O`, for which the Potency entry in experiment [4] and in experiment [3] was “inactive” each time.

On to `COC(=O)/C=C\C(=O)OC`, for which the Potency entry in experiment [4] and in experiment [3] was “inactive” in each case.

Take `[O-][n+]1cccc(/C(Cl)=N/OC[C@@H](O)CN2CCCCC2)c1`: the Potency entry in experiment [4] and in experiment [3] was “inactive” each time.

With `COC(=O)C1=C(C)NC(COC(N)=O)=C(C(=O)OC(C)C)C1c1cccc(Cl)c1Cl` (stereo unspecified), the Potency result in experiment [1] and in experiment [3] was “inactive” in each case. Further, the outcome in experiment [2] was inactive.

For the compound `CNC(=O)c1c(I)c(NC(C)=O)c(I)c(C(=O)O)c1I`, the Potency entry in experiment [4] and in experiment [3] was “inactive” each time.

In the case of `CCCCOCCOC(=O)c1cccnc1`, the Potency entry in experiment [4] and in experiment [3] was “inactive” in each case.

On to `CN(C)[C@@H]1C(=O)C(C(N)=O)=C(O)[C@@]2(O)C(=O)C3=C(O)c4c(O)cccc4C[C@H]3C[C@@H]12`, for which the Potency in experiment [5] is 126 µM (active). Further, the Potency result in experiment [3] is “inactive”.

Consider `CCc1cccc2c(CCO)c[nH]c12`, for which the Potency entry in experiment [4] and in experiment [3] was “inactive” throughout.
